Here are results for 9 compounds from PubChem BioAssay (EPA / NIEHS).

For orientation: AC50 means the midpoint of the concentration-response curve, whichever way the signal moves.

A short description of assay [1]: ATG_TAL_CIS: Attagene CIS-FACTORIAL HepG2 Assay for human TAL Basal Promoter (AID 2282966).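 Also: background control endpoint measuring basal TAL promoter reporter mRNA not a specific factor.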 To be noted: HepG2 Attagene cis-factorial TAL promoter reporter; actives raise or lower the signal. A digest of the protocol:
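Background-control endpoint: basal TAL promoter reporter transcripts in transiently transfected HepG2, measured 24 h after dosing. Read-out by RT-PCR with fluorescent primer extension and capillary electrophoresis; gain or loss of signal fitted relative to DMSO.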

The nature of assay [2]: ATG_TGFb_CIS: Attagene CIS-FACTORIAL HepG2 Assay for human Transforming Growth Factor (TGF) (AID 2282967). The following applies: HepG2 Attagene CIS TGFb reporter, mRNA transcription; actives raise or lower the signal. A digest of the protocol:
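After a 24-hour incubation with compound, transfected HepG2 cells were lysed for RNA; reporter cDNA was amplified, fluorescently end-labeled and separated by CE. DMSO served as baseline for bidirectional fits.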

Assay [3] can be described thus: ATG_VDRE_CIS: Attagene CIS-FACTORIAL HepG2 Assay for human Vitamin D Receptor Element (VDRE) (AID 2282968). The following applies: HepG2 VDRE cis-reporter transcription, actives raise or lower the signal. In outline: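 Steps: transfect HepG2 with multiple reporter transcription units; dose chemicals 24 h; isolate RNA; RT-PCR; label with 6-FAM primer extension; HpaI digest; capillary electrophoresis. Curves fitted both directions against DMSO.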

The target in assay [4] is X-box-binding protein 1 (Homo sapiens) (UniProt P17861). The assay is described as follows: ATG_Xbp1_CIS: Attagene CIS-FACTORIAL HepG2 Assay for human X-box Binding Protein 1 (XBP1) (AID 2282972). To be noted: HepG2 XBP1 cis-element reporter, Attagene multiplex; actives raise or lower the signal. In outline: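 Human hepatoma HepG2, cis-element reporter system, 24 h treatment; mRNA quantified by RT-PCR/CE fluorescence; fit relative to DMSO.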

Assay [5] is described as follows: ATG_M_19_TRANS: Attagene TRANS-FACTORIAL HepG2 Assay for M19 Transcription Factor (Internal Marker) (AID 2282974; active = hit-call score of the fitted dose curve at least 0.9, where 1 is the maximum). To be noted: HepG2 Attagene TRANS-FACTORIAL M19 internal marker reporter. In outline:
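Measured here: internal-marker reporter transcript from HepG2 cells transfected with MRTUs, harvested at 24 h. cDNA PCR products were 6-FAM labelled by primer extension, cut with HpaI for 2 h at 37 C, and resolved by CE.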

Assay [6] addresses Glucocorticoid receptor (Homo sapiens) (UniProt P04150). Put plainly: ATG_GR_TRANS: Attagene TRANS-FACTORIAL HepG2 Assay for human Glucocorticoid Receptor (GR) (AID 2282978; active = hit-call score of the fitted dose curve at least 0.9, where 1 is the maximum;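 also: activators score as hits since higher reporter transcript over DMSO is fitted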). The following applies: HepG2 Attagene TRANS GR reporter, mRNA transcription. A digest of the protocol: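 Measurement of GAL4-UAS-driven reporter mRNA in human HepG2 liver cells 24 h post-dosing, using RT-PCR with fluorescent labelling and capillary electrophoresis; the transfected constructs report exogenous NR-GAL4 chimera activity, fitted upward against DMSO.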

For assay [7], the target named is Oxysterols receptor LXR-alpha (Homo sapiens) (UniProt Q13133). The assay is described as follows: ATG_LXRa_TRANS: Attagene TRANS-FACTORIAL HepG2 Assay for human Liver X Receptor alpha (LXRa) (AID 2282980; active = hit-call score of the fitted dose curve at least 0.9, where 1 is the maximum). The following applies: HepG2 Attagene TRANS reporter, LXRa transactivation. A digest of the protocol:
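Chemical-induced reporter mRNA measured by RT-PCR with fluorescent labelling and capillary electrophoresis after 24 h dosing of transiently transfected HepG2 cells expressing exogenous NR-Gal4 chimeras; increases scored against DMSO baseline.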

A short description of assay [8]: ATG_M_06_TRANS: Attagene TRANS-FACTORIAL HepG2 Assay for M06 Transcription Factor (Internal Marker) (AID 2282983; active = hit-call score of the fitted dose curve at least 0.9, where 1 is the maximum). To be noted: HepG2 Attagene TRANS M06 internal marker reporter. In outline: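 Background-control reporter readout: after 24 h chemical exposure of transiently transfected HepG2 (GAL4-UAS reporter units), mRNA quantified by RT-PCR with fluorescent labeling and capillary electrophoresis. Gain-of-signal fitting against DMSO baseline.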

Assay [9] is described as follows: ATG_M_32_TRANS: Attagene TRANS-FACTORIAL HepG2 Assay for M32 Transcription Factor (Internal Marker) (AID 2282984; active = hit-call score of the fitted dose curve at least 0.9, where 1 is the maximum). To be noted: HepG2 Attagene TRANS M32 internal marker reporter. In outline: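 After 24 h dosing of transfected HepG2 cells, total RNA was reverse-transcribed, reporter sequences PCR-amplified, 6-FAM labelled by primer extension and HpaI-digested before capillary electrophoresis. Signal increase over DMSO was fitted.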

Assay [10] concerns the target Nuclear receptor subfamily 4 group A member 2 (Homo sapiens) (UniProt P43354). The assay is described as follows: ATG_NURR1_TRANS: Attagene TRANS-FACTORIAL HepG2 Assay for human Nuclear Receptor Related Protein 1 (NURR1) (AID 2282985; active = hit-call score of the fitted dose curve at least 0.9, where 1 is the maximum). The following applies: HepG2 Attagene TRANS reporter, mRNA readout. In outline:
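Chimeric NR-Gal4 fusion activity measured in HepG2 after 24 h treatment. Reporter transcripts detected by RT-PCR and capillary electrophoresis fluorescence; positive-direction curve fitting against DMSO.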

In assay [11] the target is Transcriptional activator Myb (Homo sapiens) (UniProt P10242). Put plainly: ATG_Myb_CIS: Attagene CIS-FACTORIAL HepG2 Assay for human Myeloblastosis (Myb) Proto-Oncogene Transcription Factor (AID 2282986). The following applies: HepG2 Attagene CIS-FACTORIAL Myb reporter transcription; actives raise or lower the signal. In outline:
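Fluorescence signals from capillary electrophoresis of RT-PCR-amplified reporter cDNA give the read-out. Cells: HepG2 transfected with multiple cis-regulated reporter units. Exposure lasts 24 hours; DMSO defines baseline for gain or loss of signal.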

Assay [12] concerns the target Nuclear respiratory factor 1 (Homo sapiens) (UniProt Q16656). The assay is described as follows: ATG_NRF1_CIS: Attagene CIS-FACTORIAL HepG2 Assay for human Nuclear Respiratory Factor 1 (NRF1) Orphan Gene (AID 2282987). To be noted: HepG2 NRF1 cis-element reporter, Attagene multiplex; actives raise or lower the signal. In outline:
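Transcriptional reporter readout, one component of a 52-endpoint multiplexed HepG2 panel. Exposure 24 h; mRNA detected via RT-PCR and fluorescent capillary electrophoresis; fitting in both directions against DMSO.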

In assay [13] the target is Bile acid receptor (Homo sapiens) (UniProt Q96RI1). Put plainly: ATG_FXR_TRANS: Attagene TRANS-FACTORIAL HepG2 Assay for Farnesoid X Receptor (FXR) (AID 2282979; active = hit-call score of the fitted dose curve at least 0.9, where 1 is the maximum;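 also: hits raise reporter mRNA above DMSO so AC50 marks FXR activation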). The following applies: HepG2 Attagene TRANS FXR-GAL4 reporter transcription. A digest of the protocol: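 Reporter transcripts from transfected HepG2 cells were measured 24 h after dosing, using RT-PCR with capillary electrophoresis of 6-FAM-labelled fragments. The read-out reflects activity of exogenous FXR-Gal4 chimera on GAL4-UAS units, with induction relative to DMSO.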

Assay [14] addresses Hepatocyte nuclear factor 4-alpha (Homo sapiens) (UniProt P41235). The assay is described as follows: ATG_HNF4a_TRANS: Attagene TRANS-FACTORIAL HepG2 Assay for human Hepatocyte Nuclear Factor 4 alpha (HNF4a) (AID 2282982; active = hit-call score of the fitted dose curve at least 0.9, where 1 is the maximum). To be noted: HepG2 HNF4a transactivation reporter, mRNA readout. A digest of the protocol:
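In this trans-factorial format, a chimeric HNF4a-GAL4 fusion drives a GAL4-UAS reporter in transfected HepG2 liver cells. After 24 h treatment, reporter mRNA induction is measured by RT-PCR with capillary electrophoresis, relative to DMSO.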

Assay [15] can be described thus: ATG_GAL4_TRANS: Attagene TRANS-FACTORIAL HepG2 Assay for GAL4 (Internal Marker) (AID 2282976; active = hit-call score of the fitted dose curve at least 0.9, where 1 is the maximum). To be noted: HepG2 Attagene TRANS GAL4 internal marker reporter. In outline: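 In transfected human HepG2 liver cells dosed 24 h, GAL4 reporter mRNA serves as a baseline marker. Detection by RT-PCR with fluorescent capillary electrophoresis, activity fitted upward relative to DMSO.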

Assay [16] concerns the target Oxysterols receptor LXR-beta (Homo sapiens) (UniProt P55055). Put plainly: ATG_LXRb_TRANS: Attagene TRANS-FACTORIAL HepG2 Assay for human Liver X Receptor beta (LXRb) (AID 2282981; active = hit-call score of the fitted dose curve at least 0.9, where 1 is the maximum). The following applies: HepG2 Attagene TRANS GAL4-LXRb reporter, mRNA. In outline:
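Measures induction of a Gal4-driven reporter transcript in HepG2 cells expressing an exogenous LXRb-Gal4 fusion. Cells are exposed to compound for 24 h before RNA isolation and RT-PCR with capillary electrophoresis detection.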

Structures are written as SMILES. Inconclusive results are not listed. Activity calls are given as the source filed them. The calls were made as follows, unless noted: active = hit-call score of the fitted dose curve at least 0.9, where 1 is the maximum; inactive = score below 0.9.

Oxysterols receptor LXR-beta (Homo sapiens), sequence (P55055 whole entry, looked up, the tested form may be a part): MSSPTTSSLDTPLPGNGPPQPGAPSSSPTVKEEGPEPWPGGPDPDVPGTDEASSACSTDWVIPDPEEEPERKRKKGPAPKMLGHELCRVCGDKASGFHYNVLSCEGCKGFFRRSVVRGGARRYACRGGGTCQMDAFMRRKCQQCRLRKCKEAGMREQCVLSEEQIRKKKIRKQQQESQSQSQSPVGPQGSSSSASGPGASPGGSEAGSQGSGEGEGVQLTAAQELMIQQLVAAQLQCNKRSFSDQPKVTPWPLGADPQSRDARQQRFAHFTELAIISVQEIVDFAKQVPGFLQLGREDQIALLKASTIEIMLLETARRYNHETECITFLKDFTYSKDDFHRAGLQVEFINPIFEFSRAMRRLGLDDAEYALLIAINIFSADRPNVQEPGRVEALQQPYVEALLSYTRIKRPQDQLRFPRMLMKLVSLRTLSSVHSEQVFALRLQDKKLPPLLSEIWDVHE
Oxysterols receptor LXR-alpha (Homo sapiens), sequence (Q13133 whole entry, looked up, the tested form may be a part): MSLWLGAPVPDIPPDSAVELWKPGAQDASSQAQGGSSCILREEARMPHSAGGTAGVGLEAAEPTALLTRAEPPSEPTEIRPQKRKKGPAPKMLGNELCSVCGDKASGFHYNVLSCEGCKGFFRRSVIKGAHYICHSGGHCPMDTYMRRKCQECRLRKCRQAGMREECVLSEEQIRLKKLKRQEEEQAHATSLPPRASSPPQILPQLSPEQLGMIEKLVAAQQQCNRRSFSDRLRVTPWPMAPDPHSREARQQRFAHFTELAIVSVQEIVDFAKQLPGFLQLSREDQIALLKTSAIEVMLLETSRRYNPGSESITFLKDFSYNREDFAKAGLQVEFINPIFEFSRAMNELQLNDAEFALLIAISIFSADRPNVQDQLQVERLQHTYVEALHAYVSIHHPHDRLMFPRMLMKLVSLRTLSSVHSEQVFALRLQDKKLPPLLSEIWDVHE
Nuclear receptor subfamily 4 group A member 2 (Homo sapiens), sequence (P43354 whole entry, looked up, the tested form may be a part): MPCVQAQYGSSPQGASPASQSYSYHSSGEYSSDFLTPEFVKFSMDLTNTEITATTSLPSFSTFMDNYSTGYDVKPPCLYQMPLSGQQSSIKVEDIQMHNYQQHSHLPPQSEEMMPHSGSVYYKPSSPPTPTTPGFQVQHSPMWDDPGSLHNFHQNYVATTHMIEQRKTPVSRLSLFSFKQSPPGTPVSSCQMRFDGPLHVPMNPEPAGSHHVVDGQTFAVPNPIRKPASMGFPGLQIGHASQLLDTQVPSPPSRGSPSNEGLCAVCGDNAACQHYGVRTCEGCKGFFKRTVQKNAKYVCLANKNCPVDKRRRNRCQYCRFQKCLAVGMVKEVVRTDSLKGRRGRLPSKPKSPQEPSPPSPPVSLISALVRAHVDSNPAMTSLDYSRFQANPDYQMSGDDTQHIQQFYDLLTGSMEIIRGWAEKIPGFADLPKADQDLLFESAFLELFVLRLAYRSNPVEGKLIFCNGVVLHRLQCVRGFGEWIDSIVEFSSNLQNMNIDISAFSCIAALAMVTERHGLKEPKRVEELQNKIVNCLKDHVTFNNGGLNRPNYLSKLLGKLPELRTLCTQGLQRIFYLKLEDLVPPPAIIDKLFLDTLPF
Transcriptional activator Myb (Homo sapiens), sequence (P10242 whole entry, looked up): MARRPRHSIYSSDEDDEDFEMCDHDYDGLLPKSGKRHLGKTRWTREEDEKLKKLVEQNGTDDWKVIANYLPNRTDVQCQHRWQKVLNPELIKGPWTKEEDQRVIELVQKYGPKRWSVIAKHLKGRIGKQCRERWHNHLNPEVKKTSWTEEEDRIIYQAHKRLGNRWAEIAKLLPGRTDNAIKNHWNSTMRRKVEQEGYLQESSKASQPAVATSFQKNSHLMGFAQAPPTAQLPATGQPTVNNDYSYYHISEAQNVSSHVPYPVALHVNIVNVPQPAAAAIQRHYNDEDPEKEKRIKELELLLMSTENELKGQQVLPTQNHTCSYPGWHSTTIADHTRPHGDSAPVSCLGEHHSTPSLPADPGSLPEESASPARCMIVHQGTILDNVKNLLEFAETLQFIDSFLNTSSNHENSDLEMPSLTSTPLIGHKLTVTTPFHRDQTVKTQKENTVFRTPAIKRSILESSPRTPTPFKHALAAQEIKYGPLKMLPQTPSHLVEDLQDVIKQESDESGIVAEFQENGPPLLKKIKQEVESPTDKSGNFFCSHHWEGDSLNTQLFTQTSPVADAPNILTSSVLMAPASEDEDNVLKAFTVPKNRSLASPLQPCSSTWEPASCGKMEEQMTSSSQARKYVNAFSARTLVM
X-box-binding protein 1 (Homo sapiens), sequence (P17861 whole entry, looked up): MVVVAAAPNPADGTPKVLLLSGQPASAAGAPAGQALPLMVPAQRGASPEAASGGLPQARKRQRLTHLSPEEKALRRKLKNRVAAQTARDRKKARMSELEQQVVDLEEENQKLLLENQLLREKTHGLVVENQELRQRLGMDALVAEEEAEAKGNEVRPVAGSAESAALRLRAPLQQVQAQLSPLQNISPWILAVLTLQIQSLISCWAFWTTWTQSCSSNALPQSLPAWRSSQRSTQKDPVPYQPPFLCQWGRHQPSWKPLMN
Nuclear respiratory factor 1 (Homo sapiens), sequence (Q16656 whole entry, looked up): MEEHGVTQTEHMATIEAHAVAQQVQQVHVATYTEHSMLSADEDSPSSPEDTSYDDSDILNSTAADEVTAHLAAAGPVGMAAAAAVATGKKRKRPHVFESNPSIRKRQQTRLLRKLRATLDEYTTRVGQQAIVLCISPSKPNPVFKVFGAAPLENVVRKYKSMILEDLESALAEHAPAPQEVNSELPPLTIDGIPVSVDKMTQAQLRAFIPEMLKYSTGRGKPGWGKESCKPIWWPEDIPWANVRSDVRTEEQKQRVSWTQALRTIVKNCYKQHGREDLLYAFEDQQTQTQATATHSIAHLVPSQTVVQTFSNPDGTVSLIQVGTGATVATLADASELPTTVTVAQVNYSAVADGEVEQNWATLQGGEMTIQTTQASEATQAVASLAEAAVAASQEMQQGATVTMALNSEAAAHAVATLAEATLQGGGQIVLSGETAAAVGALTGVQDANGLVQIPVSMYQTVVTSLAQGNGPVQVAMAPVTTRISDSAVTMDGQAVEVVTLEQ
Hepatocyte nuclear factor 4-alpha (Homo sapiens), sequence (P41235 whole entry, looked up, the tested form may be a part): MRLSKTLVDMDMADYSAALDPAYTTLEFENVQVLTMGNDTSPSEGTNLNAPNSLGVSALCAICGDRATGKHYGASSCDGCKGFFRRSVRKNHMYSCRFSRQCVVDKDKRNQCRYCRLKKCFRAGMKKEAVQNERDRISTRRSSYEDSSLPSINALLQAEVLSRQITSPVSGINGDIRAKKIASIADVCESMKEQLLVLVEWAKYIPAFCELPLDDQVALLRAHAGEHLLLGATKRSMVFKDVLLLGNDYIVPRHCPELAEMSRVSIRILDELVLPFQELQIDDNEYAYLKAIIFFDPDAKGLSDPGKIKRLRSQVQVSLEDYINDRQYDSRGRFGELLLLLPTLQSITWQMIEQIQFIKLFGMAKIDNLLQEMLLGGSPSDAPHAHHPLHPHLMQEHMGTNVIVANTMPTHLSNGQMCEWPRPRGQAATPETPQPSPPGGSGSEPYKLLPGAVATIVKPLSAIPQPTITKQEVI
Glucocorticoid receptor (Homo sapiens), sequence (P04150 whole entry, looked up, the tested form may be a part): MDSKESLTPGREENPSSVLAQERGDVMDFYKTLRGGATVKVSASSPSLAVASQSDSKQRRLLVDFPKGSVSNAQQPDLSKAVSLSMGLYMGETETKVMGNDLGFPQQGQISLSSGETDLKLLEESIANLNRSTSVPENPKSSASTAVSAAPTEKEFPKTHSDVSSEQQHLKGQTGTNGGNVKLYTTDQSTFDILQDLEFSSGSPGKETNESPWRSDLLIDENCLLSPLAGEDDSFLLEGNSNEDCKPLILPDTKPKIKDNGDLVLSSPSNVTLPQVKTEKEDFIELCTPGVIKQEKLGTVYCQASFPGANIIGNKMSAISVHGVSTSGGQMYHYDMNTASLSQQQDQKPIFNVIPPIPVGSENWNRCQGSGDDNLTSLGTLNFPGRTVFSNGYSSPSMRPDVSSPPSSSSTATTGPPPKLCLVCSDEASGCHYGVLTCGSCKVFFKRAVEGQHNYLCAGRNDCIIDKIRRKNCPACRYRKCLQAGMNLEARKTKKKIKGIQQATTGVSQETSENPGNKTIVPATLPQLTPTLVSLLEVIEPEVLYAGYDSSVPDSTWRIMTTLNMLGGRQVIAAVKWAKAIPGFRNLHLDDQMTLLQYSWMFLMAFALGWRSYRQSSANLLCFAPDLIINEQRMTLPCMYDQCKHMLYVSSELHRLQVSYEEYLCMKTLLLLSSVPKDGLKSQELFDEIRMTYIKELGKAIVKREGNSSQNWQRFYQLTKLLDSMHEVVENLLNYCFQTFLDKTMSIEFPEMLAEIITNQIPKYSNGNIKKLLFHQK
Bile acid receptor (Homo sapiens), sequence (Q96RI1 whole entry, looked up, the tested form may be a part): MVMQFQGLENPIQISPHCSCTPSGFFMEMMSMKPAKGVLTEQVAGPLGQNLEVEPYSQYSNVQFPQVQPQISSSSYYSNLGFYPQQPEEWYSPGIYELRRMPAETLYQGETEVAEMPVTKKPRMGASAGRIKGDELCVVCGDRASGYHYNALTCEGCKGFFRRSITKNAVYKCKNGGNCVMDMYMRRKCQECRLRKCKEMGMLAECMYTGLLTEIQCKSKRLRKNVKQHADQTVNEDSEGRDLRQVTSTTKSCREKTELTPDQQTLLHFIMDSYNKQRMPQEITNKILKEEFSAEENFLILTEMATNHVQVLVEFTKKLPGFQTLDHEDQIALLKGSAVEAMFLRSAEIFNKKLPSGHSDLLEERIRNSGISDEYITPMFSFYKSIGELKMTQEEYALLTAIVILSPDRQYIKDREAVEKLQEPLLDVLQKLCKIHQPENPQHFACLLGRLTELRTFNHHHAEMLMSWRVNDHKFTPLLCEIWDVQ

`O=c1cc(-c2ccccc2)oc2cc(O)cc(O)c12`: the call in [1], in [2], in [3], in assay [4], in [5] and in assay [6] was inactive. The compound was called inactive in assay [7], in assay [8], in assay [9], in assay [10], in assay [11] and in [12].
As to `c1ccc2sc(SN(C3CCCCC3)C3CCCCC3)nc2c1`, the outcome in assay [1], in [4], in assay [5], in assay [13], in assay [7] and in assay [14] was inactive. For the same compound, the compound was classed as inactive in assay [10], in [11] and in assay [12]. Further, the concentration at half-maximal activity (AC50) in assay [2] was 0.335 µM (active); in [3], 4.65 µM (active).
`O=C1CCCCCCCCCCCCCCO1`: the compound was classed as inactive in assay [1], in assay [3], in [4], in assay [5], in assay [15] and in [6]. For the same compound, the outcome in assay [10] and in [12] was inactive. In [2], the AC50 was 158 µM (active).
As to `c1ccc2[nH]ccc2c1`, the outcome in [1], in [2], in assay [3], in assay [4], in assay [15] and in assay [6] was inactive. The outcome in assay [7], in assay [16], in [10], in [11] and in assay [12] was inactive.
Turning to `C=CC(C)(C)O`, the compound was called inactive in [1], in assay [2], in [3], in [4], in assay [5] and in [15]. Also, the compound was called inactive in assay [13], in assay [14], in assay [8], in assay [9], in assay [11] and in assay [12].
Consider `CC(C)=CCCC(C)=CCCC(C)=CCO`, for which the call in [1], in assay [2], in [3], in assay [4], in [5] and in assay [7] was inactive. The compound was classed as inactive in [16], in assay [9], in assay [10], in [11] and in assay [12].
Consider `O=C(O)Cc1cccc2ccccc12`, for which the compound was called inactive in assay [1], in [2], in assay [3], in assay [4], in assay [5] and in assay [14]. The call in assay [8], in assay [9], in assay [10] and in assay [11] was inactive.
With `CCC(=O)OCc1ccccc1`, the outcome in assay [1], in [2], in [3], in assay [4], in assay [5] and in [6] was inactive. Besides, the compound was called inactive in assay [7], in [8], in assay [9], in assay [10], in assay [11] and in assay [12].
For `Cc1ccc2ccccc2n1`, the call in [1], in assay [2], in assay [3], in assay [4], in [5] and in [15] was inactive. Besides, the result in assay [7], in [16], in assay [9], in assay [10] and in assay [11] was inactive.
